# Assay results taken from PubChem BioAssay (NCATS).
# Values joined by “and” are separate entries in the source; they are usually repeats but may differ in a detail not shown here. Identical values can stand only once. Results filed as inconclusive are left out. Active and inactive are the calls of the source. Unless noted, calls follow the shape of the full dose curve.
# What was measured:
# [1] = qHTS assay for small molecule activators of the nuclear factor-kappa B (NF-kB) signaling pathway (AID 651749; active = well fitted activation curve with a large enough effect in the signal ratio; the % refers to the signal ratio; also: % of control where 0% means no effect); conditions: NF-kB-bla ME-180 cells, beta-lactamase FRET ratio, 16 h; stronger effect = higher value
# Outline: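 Incubation lasted 16 hr at 37C in 5% CO2 after 23 nL compound addition to ME-180 NF-kB-bla cells. Activation appears as beta-lactamase-mediated FRET loss.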
# [2] = qHTS assay for small molecule activators of the p53 signaling pathway (AID 651743; active = well fitted activation curve with a large enough effect in the signal ratio, not every such curve was filed as active; the % refers to the signal ratio; also: potency is read from the fitted curve at half-maximal effect; as to activation: % of control where 0% means no effect); conditions: HCT-116 p53RE-bla, beta-lactamase FRET ratio, 16 h; activation: stronger effect = higher value
# Outline: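 HCT-116 p53RE-bla, 4,000 cells/well; 5 h settle; cpd/DMSO 16 h, 37 C; LiveBLAzer B/G 2 h RT; fluorescence intensity.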
# [3] = target: Tumor necrosis factor (Homo sapiens) (UniProt P01375); assay: qHTS assay to identify small molecules that stimulate Tumor Necrosis Factor-alpha (TNF-alpha) secretion (AID 651757; active = well fitted curve in the direction sought with a large enough effect in the signal ratio; the % refers to the signal ratio; also: potency is read from the fitted curve at half-maximal effect); conditions: Human cells, HTRF 665/615 ratio; series mostly up to 92.2 µM
# Sequence of Tumor necrosis factor (Homo sapiens) (P01375 whole entry, looked up): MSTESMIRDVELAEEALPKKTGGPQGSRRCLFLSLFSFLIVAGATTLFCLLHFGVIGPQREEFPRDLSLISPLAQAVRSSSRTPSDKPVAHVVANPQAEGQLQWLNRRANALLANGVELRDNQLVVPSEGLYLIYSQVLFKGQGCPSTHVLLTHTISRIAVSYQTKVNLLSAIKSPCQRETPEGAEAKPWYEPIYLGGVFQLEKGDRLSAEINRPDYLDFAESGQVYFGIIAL
# Outline: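 Secreted TNF-alpha from compound-treated THP-1 cells (17 hrs, 37 C) was quantified with a homogeneous time-resolved fluorescence antibody assay.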
# [4] = qHTS assay for small molecule agonists of the antioxidant response element (ARE) signaling pathway (AID 651741; active = well fitted activation curve with a large enough effect in the signal ratio; the % refers to the signal ratio; also: potency is read from the fitted curve at half-maximal effect; as to activation: % of control where 0% means no effect); conditions: HepG2 ARE-bla reporter, beta-lactamase FRET ratio, 16 h; series mostly up to 96 µM
# Outline: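 HepG2 ARE-bla cells plated at 2,000 cells/well and incubated 5 h at 37 C/5% CO2 received 23 nL compound in DMSO. After 16 h at 37 C, LiveBLAzer B/G FRET substrate was applied for 2 h at room temperature and fluorescence read.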
# [5] = qHTS assay for small molecule disruptors of the mitochondrial membrane potential - 1 hr assay (AID 651754); conditions: series mostly up to 92.2 µM; also: nearly all actives have a fitted effect of over 35% in size; also: potency is read from the fitted curve at half-maximal effect
# Outline: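 Steps: seed HepG2 cells and let attach overnight; pin-transfer compound or vehicle; incubate 1 hr at 37C; add Mito-MPS dye for 30 min; read two-channel fluorescence for monomer and aggregate forms.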
# [6] = qHTS assay for small molecule disruptors of the mitochondrial membrane potential - 5 hr assay (AID 651755); conditions: JC-1-type ratio dye; also: potency is read from the fitted curve at half-maximal effect; nearly all actives have a fitted effect of over 40% in size
# Outline: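 HepG2 cells (2,000/well), attached overnight, exposed to compound 5 hr at 37C, then Mito-MPS dye 30 min. Fluorescence read for monomers (490/535 nm) and aggregates (540/590 nm).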
# [7] = Cell Proliferation Assay against the TMD8 Cell Line (AID 651645; active = well fitted curve in the direction sought with a large enough effect; an effect the other way counts as inactive or inconclusive;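 also: cells exposed to compound for 48 h before reading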); conditions: TMD8 DLBCL cell line proliferation/viability; at 46.1 µM (top of the series)
# Outline: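 TMD8 cells, 500/well in RPMI with 5% FBS, dosed immediately and grown 48 h at 37 C, 5% CO2. CellTiter-Glo luminescence normalised to DMSO 100% and 9.2 uM bortezomib (final) 0%.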
# [8] = Cell Proliferation Assay against the HBL1 Cell Line (AID 651646; active = well fitted curve in the direction sought with a large enough effect; an effect the other way counts as inactive or inconclusive;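 also: cells exposed to compound for 48 h before reading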); conditions: HBL1 DLBCL cells; at 46.1 µM (top of the series)
# Outline: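 HBL1 ABC DLBCL cells, 500/well in RPMI with 5% FBS, treated for 48 h at 37C. Viability read by CellTiter-Glo luminescence, normalized to DMSO as 100% and 9.2 uM bortezomib as 0%.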
# [9] = Cell Proliferation Assay against the TMD8 Cell Line (Caspase readout at 16 hrs) (AID 651712; active = well fitted curve in the direction sought with a large enough effect; an effect the other way counts as inactive or inconclusive); conditions: TMD8 lymphoma cells, caspase activation luminescence; series mostly up to 46.1 µM
# Outline: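 TMD8 cells in RPMI with 5% FBS were treated with compound for 16 h at 37 C, then caspase 3/7 activation was read by Caspase-Glo luminescence. Percent activity was scaled to DMSO (0%) and 9.2 uM bortezomib final (100%).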
# [10] = Cell Proliferation Assay against the TMD8 Cell Line (Caspase readout at 8 hrs) (AID 651713; active = well fitted curve in the direction sought with a large enough effect; an effect the other way counts as inactive or inconclusive); conditions: TMD8 lymphoma cells, caspase activation luminescence; series mostly up to 46.1 µM
# Outline: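 Percent activity derived from Caspase-Glo signal, DMSO set to 0% and bortezomib (9.2 uM final) to 100%. TMD8 cells were exposed to compound for 8 h in RPMI with 5% FBS.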
structure (smiles),measurement,setting,value
CCCCCCCCC(=O)NCc1ccc(O)c(OC)c1,activation,[1],-0.791% (inactive)
CCCCCCCCCCCC[N+](C)(C)CCOc1ccccc1,activation,[2],13.3% (inactive)
same,Potency,[3],inactive
NC(N)=NC(=O)c1nc(Cl)c(N)nc1N,Potency,[4],42.2 µM (active)
Oc1ccc(Cl)cc1Sc1cc(Cl)ccc1O,Potency,[4],29.8 µM (active)
same,Potency,[2],28.2 µM (active)
same,Potency,[5],8.41 µM (active)
same,Potency,[6],7.5 µM (active)
C=CCOC(Cn1ccnc1)c1ccc(Cl)cc1Cl (configuration not stated),activation,[2],19.4% (inactive) and 4.84% (inactive)
CCNc1nc(Cl)nc(NCC)n1,Potency,[4],inactive
same,activation,[2],1.85% (inactive)
Oc1ccc(Cl)cc1Cc1cc(Cl)ccc1O,Potency,[4],18.8 µM (active)
same,activation,[1],2.23% (inactive)
same,Potency,[5],10.6 µM (active)
same,Potency,[6],11.9 µM (active)
COP(=O)(OC)OC=C(Cl)Cl,Potency,[4],37.6 µM (active) and 42.2 µM (active) and 30.6 µM (active)
same,activation,[1],1.84% (inactive) and 0.182% (inactive)
same,Potency,[3],inactive
N#Cc1nn(-c2c(Cl)cc(C(F)(F)F)cc2Cl)c(N)c1S(=O)C(F)(F)F (configuration not stated),Potency,[4],61.1 µM (active)
C[C@@H]1C[C@@H]([C@H](O)CC2CC(=O)NC(=O)C2)C(=O)[C@@H](C)C1,activation,[2],3.69% (inactive) and -1.29% (inactive) and 0.673% (inactive)
same,activation,[1],5.34% (inactive)
same,Potency,[3],inactive
CN(C)C(=S)SC(=S)N(C)C,Potency,[4],24.3 µM (active)
Oc1c(Br)cc(Br)cc1Br,Potency,[4],42.2 µM (active)
same,activation,[1],-2.42% (inactive) and -0.471% (inactive)
same,Potency,[3],inactive
CN(C)C(=S)SSC(=S)N(C)C,Potency,[4],inactive
same,activation,[2],2.15% (inactive) and 1.76% (inactive)
same,activation,[1],-1.21% (inactive)
same,Potency,[5],inactive
same,Potency,[6],23.7 µM (active)
same,Potency,[3],inactive
CCCCCCCCCCCCCCCC[n+]1ccccc1,Potency,[4],10.6 µM (active)
C[C@H]1C(=O)O[C@@H]2CCN3CC=C(COC(=O)[C@](C)(O)[C@]1(C)O)[C@H]23,Potency,[4],inactive
same,activation,[1],0.569% (inactive)
CCC(=O)O[C@H]1CC[C@H]2[C@@H]3CCC4=CC(=O)CC[C@]4(C)[C@H]3CC[C@]12C,Potency,[4],inactive
same,activation,[2],-1.29% (inactive)
same,activation,[1],-1.92% (inactive)
O=C(CCl)c1ccc(Cl)cc1Cl,activation,[1],-1.69% (inactive)
same,Potency,[3],inactive
O=c1n(Cl)c(=O)n(Cl)c(=O)n1Cl,activation,[2],-4.94% (inactive)
same,activation,[1],-1.25% (inactive)
O=C(NC(=O)c1c(F)cccc1F)Nc1cc(Cl)c(OC(F)(F)C(F)C(F)(F)F)cc1Cl (configuration not stated),Potency,[4],19.3 µM (active)
same,activation,[2],4.35% (inactive)
same,activation,[1],1.78% (inactive)
COP(=S)(OC)Oc1ccc(Sc2ccc(OP(=S)(OC)OC)cc2)cc1,Potency,[4],61.1 µM (active)
same,activation,[2],9.51% (inactive)
CNC(=O)Oc1cccc2ccccc12,Potency,[4],33.5 µM (active) and 17.2 µM (active)
same,activation,[2],1.34% (inactive)
same,activation,[1],0.189% (inactive) and -3.62% (inactive)
same,Potency,[3],inactive
O=C(O)c1nn(Cc2ccc(Cl)cc2Cl)c2ccccc12,viability (% of control),[7],107%
same,"viability, percent of control",[8],112%
same,outcome,[9],inactive
same,outcome,[10],inactive
CC[n+]1c(-c2ccccc2)c2cc(N)ccc2c2ccc(N)cc21,Potency,[4],33.5 µM (active)
same,Potency,[2],8.91 µM (active)
same,Potency,[6],11.9 µM (active)
same,Potency,[3],37.6 µM (active)
COCC(=O)N(c1c(C)cccc1C)C(C)C(=O)OC (configuration not stated),Potency,[4],inactive
same,activation,[2],-5.17% (inactive)
CCOP(=S)(OCC)O/N=C(\C#N)c1ccccc1,activation,[1],0.361% (inactive)
COP(=O)(OC)C(O)C(Cl)(Cl)Cl (configuration not stated),Potency,[4],19.3 µM (active)
same,activation,[2],6.58% (inactive)
same,activation,[1],1.93% (inactive)
Cc1ccc(N=CN(C)C=Nc2ccc(C)cc2C)c(C)c1,Potency,[4],24.3 µM (active)
same,activation,[2],15.6% (inactive)
